USP30 block: inhibitors of human USP30 deubiquitinase | inhibition, % at 25 µM | AID 1645860, 2021 | 5.3% of 47,000 active | purified USP30, Ub-rhodamine cleavage fluorescence
Target sequence (Q70CQ3 whole entry, looked up): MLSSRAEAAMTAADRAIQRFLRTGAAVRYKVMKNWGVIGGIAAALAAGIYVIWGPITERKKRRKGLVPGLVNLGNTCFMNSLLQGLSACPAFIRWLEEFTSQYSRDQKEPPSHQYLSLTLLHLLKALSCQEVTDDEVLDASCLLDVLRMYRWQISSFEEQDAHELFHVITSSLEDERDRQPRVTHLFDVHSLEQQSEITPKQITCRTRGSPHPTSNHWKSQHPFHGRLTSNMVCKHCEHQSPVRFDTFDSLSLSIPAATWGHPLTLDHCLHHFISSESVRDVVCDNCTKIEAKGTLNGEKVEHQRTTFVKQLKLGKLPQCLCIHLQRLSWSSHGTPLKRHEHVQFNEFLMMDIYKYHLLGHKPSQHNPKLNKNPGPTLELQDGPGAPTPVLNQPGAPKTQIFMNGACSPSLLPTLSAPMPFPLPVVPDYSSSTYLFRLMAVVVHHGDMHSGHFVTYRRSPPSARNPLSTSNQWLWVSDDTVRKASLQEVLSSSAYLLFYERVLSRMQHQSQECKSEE
OTUD3 inh: inhibitors of human OTUD3 deubiquitinase. OTU domain-containing protein 3 (Homo sapiens), Q5T2D3. purified OTUD3, Ub-rhodamine fluorescence, 2 h. inhibition, % at 25 µM. 0.7% of 47,000 active. AID 1645858, 2021
USP17 inh: inhibitors of human USP17 deubiquitinase. Ubiquitin carboxyl-terminal hydrolase 17-like protein 5 (Homo sapiens), A8MUK1. purified USP17, Ub-rhodamine cleavage fluorescence, 3 h. inhibition, % at 50 µM. 6.5% of 47,000 active
USP28 inh: inhibitors of human USP28 deubiquitinase; purified USP28, Ub-rhodamine cleavage fluorescence, 30 min; inhibition, % at 25 µM; 3% of 47,000 active
* hit, by the source's call; i = inactive; . = no result shown. Most compounds without a hit are left out; they make up all but 12% or so of the library. No stated cut-off is given here; in the data, active means inhibition above about 30%; inactive means the rest.

SMILES	USP30 block	OTUD3 inh	USP17 inh	USP28 inh
Cc1nc(N[C@@H](Cc2ccccc2)C(=O)O)c2oc3ccccc3c2n1	-8	3	4	0
COc1ccc(CNC(=O)Cn2c(=O)cc(-c3ccccc3)c3c(C)nn(-c4ccccc4)c32)cc1	31*	12	19	14
O=C(Nc1ccncc1)c1cn(Cc2ccccc2)cc2c(=O)n(-c3ccccc3)nc1-2	50*	10	24	16
Cc1ccc2c(C)c(C(=O)N(Cc3ccc(Cl)cc3)Cc3ccco3)oc2c1C	0	18	35*	11
O=S(=O)(Nc1ccccc1Cc1ccccc1)c1ccc(F)cc1	38*	8	36*	29
COCCCn1c(-c2ccccc2)cn2c3c(=O)[nH]c(=O)n(C)c3nc12	22	0	5	-3
CSc1ccccc1C(=O)Nc1nc(-c2ccncc2)cs1	34*	14	55*	4
COC(=O)c1sc2cc([N+](=O)[O-])sc2c1NC(C)=O	2	-2	-15	-1
Cc1ccccc1NC(=O)CC1C(=O)N(C2CCCC2)c2nc3ccccc3n21 (stereo not drawn)	30*	16	16	13
COc1ccc(CCNC(=O)C2CCCN(S(=O)(=O)N3CCC(C)CC3)C2)c(OC)c1 (stereo not drawn)	33*	14	17	10
CCc1cc(=O)n(CC(=O)Nc2ccc(F)c(F)c2)c(N2CCOCC2)n1	-1	9	5	5
Cc1cc(C)cc(NC(=O)Cc2nc(-c3ccccn3)n[nH]2)c1	-1	-4	-52	-10
Cc1cc(OCC(=O)Nc2cccc(C#N)c2)nc(N2CCCC(C)C2)n1 (stereo not drawn)	0	1	4	7
CCc1cc(=O)[nH]c(NC2CCN(S(=O)(=O)c3ccccc3C(F)(F)F)CC2)n1	-17	-7	-16	-3
Cc1cc(Cl)ccc1Nc1nc(Nc2cccc(F)c2)nc2nccnc12	i	-175	-181	-277
c1ccc(-c2cc3c(NCC4CCCO4)ncnc3s2)cc1 (stereo not drawn)	-4	0	-2	0
O=C(NCc1ccc(Cl)cc1)C1CCCN(c2nnc3ccccn23)C1 (stereo not drawn)	-2	4	-2	0
O=C(c1cnc2[nH][nH]c(=O)c2c1)c1cc(Cl)cc(Cl)c1O	46*	71*	89*	55*
Cn1ncc2c(N3CCOCC3)nc(C(=O)NCc3ccc(Cl)cc3)nc21	19	7	5	15
O=C(Nc1cccc(F)c1)Nc1cccc(-c2nnc(-c3ccccc3)o2)c1	91*	22	89*	72*
CC(=O)O[C@@H](C/C=C(\C)C(=O)O)[C@@H](C)[C@H]1C[C@H](OC(C)=O)[C@@]2(C)C3=CC[C@H]4C(C)(C)[C@H](O)CC[C@]4(C)C3=CC[C@]12C	62*	17	56*	45*
Cc1ccc(S(=O)c2ccc(NC(=O)c3ccc(Cl)c(Cl)c3)cc2C#N)cc1 (stereo not drawn)	27	10	21	5
COc1ccc(C2CC(=O)Nc3n[nH]c(-c4ccccc4)c32)cc1OC (stereo not drawn)	70*	11	15	20
COc1ccc(-c2cc3nc([C@H](C)NC(=O)Cc4cc(F)ccc4F)nn3cn2)cc1	37*	29	40*	22
COc1ccc(C(=O)Nc2ccc3c(N4CCOCC4)ncnc3c2)cc1	-19	-12	-12	3
SMILES	USP30 block	OTUD3 inh	USP17 inh	USP28 inh
COc1ccc(-c2noc(C3CCCN3C(=O)Nc3cccc(C)c3)n2)cc1 (stereo not drawn)	9	-1	10	10
Cc1ccc(Nc2nc(O)c(CC(=O)Nc3ccc(C)cc3C)s2)cc1	9	20	37*	0
CCN1C(=O)Cc2cc(NS(=O)(=O)c3ccc(OC)cc3)ccc21	22	9	0	16
Cc1cccc(-c2n[nH]n3c2nc(=O)c2ccc(C(=O)NCc4ccco4)cc23)c1	-174	-19	-22	-24
C[C@@H](C(=O)NCc1ccc2c(c1)OCO2)N1C(=O)N2CCc3c([nH]c4ccccc34)[C@@]2(C)C1=O	33*	5	30	15
Cc1cc(=O)n(CC(=O)N2CCN(c3ncccn3)CC2)c2c1c(C)nn2-c1ccccc1	-5	-1	-9	-14
Cc1ccc(Nc2nc(C(=O)N3CCN(c4ccccn4)CC3)cc3occc23)cc1Cl	-70	-7	15	9
O=C(NCc1ccccc1Cl)c1csnn1	1	1	-30	2
CCC(C(=O)Nc1c2c(nn1-c1ccc(Cl)cc1)CS(=O)(=O)C2)c1ccccc1 (stereo not drawn)	12	0	38*	0

Screens from PubChem.
